Test results from PubChem BioAssay AID1347420 (Sanford-Burnham Center for Chemical Genomics, 2020).
The campaign covered roughly 1,300 compounds. About 980 (75%) were called active. Roughly 4% stayed inconclusive and do not appear here. The list shows a part of the results. A number with no mark means an inactive call. Residues, ends and D or L forms follow the SMILES beside them. *: point of attachment. Cbz = O=C(OCc1ccccc1)*

molecular target: Sulfhydryl oxidase 1 (Homo sapiens) (UniProt O00391); assay: QSOX1 enzyme inhibitors, primary screen, biochemical, HyperBlu H2O2 luminescence, HTS (AID 1347420); conditions: recombinant QSOX1, HyperBlu H2O2 luminescence; at 12.5 µM; stronger effect = higher value; active = any value above zero; also: values above 100% were filed as inconclusive
Sequence (O00391 whole entry, looked up): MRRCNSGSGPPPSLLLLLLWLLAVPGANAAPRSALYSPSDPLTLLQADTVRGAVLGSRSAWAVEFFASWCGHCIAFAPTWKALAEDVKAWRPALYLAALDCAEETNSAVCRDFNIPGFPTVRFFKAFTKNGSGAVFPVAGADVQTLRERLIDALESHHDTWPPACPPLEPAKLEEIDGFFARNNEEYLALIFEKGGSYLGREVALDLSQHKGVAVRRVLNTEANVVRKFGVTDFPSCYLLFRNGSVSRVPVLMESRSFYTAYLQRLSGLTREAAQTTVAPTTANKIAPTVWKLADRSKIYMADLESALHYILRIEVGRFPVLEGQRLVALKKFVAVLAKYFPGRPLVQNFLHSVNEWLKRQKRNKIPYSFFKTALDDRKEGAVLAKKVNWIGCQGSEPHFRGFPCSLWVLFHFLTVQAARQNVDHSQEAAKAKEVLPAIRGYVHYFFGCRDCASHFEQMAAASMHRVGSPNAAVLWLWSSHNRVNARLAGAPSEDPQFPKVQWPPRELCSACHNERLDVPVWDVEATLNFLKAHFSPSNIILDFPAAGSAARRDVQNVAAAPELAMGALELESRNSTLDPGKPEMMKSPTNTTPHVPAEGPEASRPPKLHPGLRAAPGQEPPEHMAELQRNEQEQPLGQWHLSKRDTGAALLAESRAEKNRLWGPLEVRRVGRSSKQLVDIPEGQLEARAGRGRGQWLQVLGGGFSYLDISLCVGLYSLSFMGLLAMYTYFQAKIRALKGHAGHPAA

| Compound | inhibition |
| --- | --- |
| CCNC(=O)[C@H]1O[C@@H](n2cnc3c(N)nc(NCCc4ccc(CCC(=O)O)cc4)nc32)C(O)[C@H]1O (stereo partly drawn) | 45.5% (active) |
| N[C@@H](Cc1c[nH]c2ccccc12)C(=O)O | 3.4% (active) |
| CCCCC/C=C\CC(O)/C=C/c1cccc(CC(O)CCCCO)n1 (stereo not drawn) | -9.6% |
| O=NN(CCCl)C(=O)NCCCl | 10.3% (active) |
| OCCN1CCN(CCCN2c3ccccc3Sc3ccc(C(F)(F)F)cc32)CC1 | 92.8% (active) |
| O=C1Nc2ccc(I)cc2/C1=C/c1cc(Br)c(O)c(Br)c1 | 97.8% (active) |
| CCOC(=O)Nc1ccc(NCc2ccc(F)cc2)nc1N | 40% (active) |
| CCc1ccc2c(-c3cccc(Cl)c3)nc(=O)n(CC)c2n1 | 20% (active) |
| NC(N)=N[C@@H](CCC(=O)O)C(=O)O | 10.9% (active) |
| Nc1nc2c(ncn2[C@@H]2O[C@H](CO)[C@@H](O)[C@@H]2O)c(=O)[nH]1 | 7.5% (active) |
| COc1cc2c(cc1OC)C1CC(=O)C(CC(C)C)CN1CC2 (stereo not drawn) | 6.3% (active) |
| C1CCc2nnnn2CC1 | 15.2% (active) |
| Clc1ccc(C(c2ccccc2Cl)C(Cl)Cl)cc1 (stereo not drawn) | 69.1% (active) |
| CN1Cc2c(N)cccc2C(c2ccccc2)C1 (stereo not drawn) | -2.6% |
| O=C(O)CCCC[C@@H]1CCSS1 | 0.1% (active) |
| OC(CCN1CCCCC1)(c1ccccc1)C1CC2C=CC1C2 (stereo not drawn) | 8.3% (active) |
| N#Cc1cc([N+](=O)[O-])c2sc(C(N)=O)[n+]([O-])c2c1 | 25.4% (active) |
| CC(=O)c1ccc(S(=O)(=O)NC(=O)NC2CCCCC2)cc1 | -1.5% |
| C=Cc1c(C)c2cc3[nH]c(cc4nc(cc5nc(cc1[nH]2)C(C)=C5CCC(=O)O)C(CCC(=O)O)=C4C)c(C)c3C=C | 29.8% (active) |
| C(=C\c1ccccc1)/CN1CCN(C(c2ccccc2)c2ccccc2)CC1 | -9.7% |
| O=[N+]([O-])c1ccc(CSc2ncnc3c2ncn3[C@@H]2O[C@H](CO)[C@H](O)C2O)cc1 (stereo partly drawn) | 33.9% (active) |
| NC(=O)c1ccc2[nH]ccc2c1 | -15.5% |

| Compound | inhibition |
| --- | --- |
| O=c1[nH]cnc2[nH]ncc12 | 19.2% (active) |
| Nc1nc(O)c2nc(Br)n(C3OC4COP(=O)(O)O[C@@H]4C3O)c2n1 (stereo partly drawn) | 9.3% (active) |
| c1ccc2c(c1)CCC[C@H]2Nc1nc2ccccc2[nH]1 | 61.9% (active) |
| Cc1ccccc1N1C(=O)c2cc(S(N)(=O)=O)c(Cl)cc2NC1C (stereo not drawn) | 9.2% (active) |
| CC1=C(/C=C/C(C)=C/C=C/C(C)=C/C(=O)O)C(C)(C)CCC1 | 11.4% (active) |
| NC(Cc1ccc(Cl)cc1)C(=O)O (stereo not drawn) | 6.1% (active) |
| Cc1ccc(/C(=C\CN2CCCC2)c2ccccn2)cc1 | -62.9% |
| COC(=O)C(C)(N)Cc1ccc(O)cc1 (stereo not drawn) | 2.3% (active) |
| CC(C)[C@H](NC(=O)OCc1ccccc1)C(=O)N[C@H](C=O)Cc1ccccc1 (Cbz-Val-Phe-aldehyde) | -15.7% |
| NCCCNCCSP(=O)(O)O | 7.6% (active) |
| CCCCCCCCCC(=O)NC(CN1CCOCC1)[C@H](O)c1ccccc1 (stereo partly drawn) | -17.8% |
| Brc1c(Br)c(Br)c2n[nH]nc2c1Br | 29.4% (active) |
| COc1cc(C(O)CO)ccc1O (stereo not drawn) | 13.7% (active) |
| CCOC(=O)C1=C(C)NC(C)=C(C(=O)OC)C1c1cccc(Cl)c1Cl (stereo not drawn) | 6.3% (active) |
| OCC1NCC(O)C(O)C1O (stereo not drawn) | 14.4% (active) |
| COc1ccc2c(c1)CCC1C2CC[C@@]2(C)C1CC[C@@H]2NCCCCCCN1C(=O)C=CC1=O (stereo partly drawn) | 7.6% (active) |
| COc1ccc([C@@H]2Sc3ccccc3N(CCN(C)C)C(=O)[C@@H]2OC(C)=O)cc1 | 10.6% (active) |
| COC(=O)[C@@H](N)Cc1ccc(O)c(O)c1 | 48.2% (active) |
| NC(=O)c1ncn([C@@H]2O[C@H](CO)[C@@H](O)[C@H]2O)n1 | 6.1% (active) |
| CCCNC(C)C(=O)Nc1ccccc1C (stereo not drawn) | 3.1% (active) |
| CNCCNS(=O)(=O)c1cccc2cnccc12 | 3.8% (active) |
| CN(C)CCCN1c2ccccc2Sc2ccc(Cl)cc21 | 98.2% (active) |

| Compound | inhibition |
| --- | --- |
| CN(CC[C@@H](Oc1ccc(C(F)(F)F)cc1)c1ccccc1)CC(=O)O | 21.6% (active) |
| COc1ccc(CN(CCN(C)C)c2ccccn2)cc1 | 36.6% (active) |
| c1ccc2c(c1)CCCC2C1=NCCN1 (stereo not drawn) | 7.7% (active) |
| O=C(O)c1cc([N+](=O)[O-])ccc1NCCCc1ccccc1 | 84.4% (active) |
| O=c1cc(-c2ccccc2F)[nH]c2cc3c(cc12)OCO3 | 6.4% (active) |
| CC(C)(Oc1ccc(C2CC2(Cl)Cl)cc1)C(=O)O (stereo not drawn) | -2.9% |
| NCCCCN | 14.6% (active) |
| CC(N)C(=O)OC(C)(C)Cc1ccc(Cl)cc1 (stereo not drawn) | 5.6% (active) |
| CN(C)CC/C=C1\c2ccccc2COc2ccccc21 | 5% (active) |
| NC(=O)CC[C@H](N)C(=O)O | 1.7% (active) |
| O=C(c1ccc(OCCCc2cnc[nH]2)cc1)C1CC1 | 8% (active) |
| O=C(O)[C@@H]1C[C@H](C(=O)O)N1 | -18.8% |
| CN(C)C(N)=NCCC[C@H](N)C(=O)O | -1.4% |
| N[C@@H](CCCC(=O)O)C(=O)O | 16.9% (active) |
| NC1C=CC=C(C(=O)O)C1 (stereo not drawn) | 21.6% (active) |
| CC(C)NC[C@H](O)COc1cccc2[nH]ccc12 | 12.2% (active) |
| CCCNC(=O)NS(=O)(=O)c1ccc(Cl)cc1 | 0.5% (active) |
| CN(C)CCC(c1ccc(Br)cc1)c1ccccn1 (stereo not drawn) | -10.9% |
| COc1cc(C(O)CO)ccc1OS(=O)(=O)O (stereo not drawn) | 2.7% (active) |
| Cc1cnc(NC(=O)C2=C(O)c3ccccc3S(=O)(=O)N2C)s1 | 44.2% (active) |
| CN1CCC(=C2c3ccccc3C=Cc3ccccc32)CC1 | -2.7% |
| CC(=O)NNC(=O)N1Cc2ccccc2Oc2ccc(Cl)cc21 | 17.2% (active) |

| Compound | inhibition |
| --- | --- |
| COc1cccc(OC)c1OCCNCC1CSc2ccccc2O1 (stereo not drawn) | -4.6% |
| C=CCn1c(=O)c2c(nc(-c3ccc(S(=O)(=O)O)cc3)n2C)n(C)c1=O | 1.4% (active) |
| CCN(CC)C(=O)c1ccc(O)c(OC)c1 | 17.3% (active) |
| CC(C)[C@@H]1CC[C@@H](C)C[C@@H]1P(=O)(c1ccccc1)c1ccccc1 | -5.2% |
| CN1C2CCC1CC(OC(=O)C(CO)c1ccccc1)C2 (stereo not drawn) | 0.4% (active) |
| CNCCC=C1c2ccccc2CCc2ccccc21 | 0.1% (active) |
| NC(=O)NO | 11.4% (active) |
| CC(=O)O[C@H]1Cc2ccccc2N(C(N)=O)c2ccccc21 | -8.4% |
| N[C@@H](Cc1ccc(O)c(O)c1)C(=O)O | 43.6% (active) |
| O=Nc1ccc2oc(=O)ccc2c1 | 85% (active) |
| Cc1oncc1C(=O)Nc1ccc(C(F)(F)F)cc1 | -3.1% |
| COc1ccc(-c2cc3ncc(C)n3c(Nc3ncccc3C(N)=O)n2)cc1OC | 20.4% (active) |
| O=c1[nH]c2cc(Cl)ccc2c(O)c1-c1ccc(Oc2ccccc2)cc1 | 8.7% (active) |
| N[C@@H](CC(=O)O)C(=O)O | 20.6% (active) |
| COC(=O)C1=CO[C@@H](O)[C@@H]2C(CO)=CC[C@H]12 | 16.3% (active) |
| O=C(O)CCC/C=C\C[C@@H]1[C@@H](/C=C/[C@H](O)C2Cc3ccccc3C2)[C@@H](F)C[C@@H]1O | -13.7% |
| CN(C)CCCN1c2ccccc2Sc2ccc(C(F)(F)F)cc21 | 83.7% (active) |
| CC#CCOC(=O)c1c(C)nc2sc3c(c2c1N)CCC(O)C3 (stereo not drawn) | -4.2% |
| N[C@@H](Cn1ccc(=O)c(O)c1)C(=O)O | 10.1% (active) |
| N=C(N)N1CCc2ccccc2C1 | 18.5% (active) |
| O=c1c2ccccc2nc2n1CCc1c-2[nH]c2ccccc12 | 5.7% (active) |
| C#CCCN | 25.9% (active) |

| Compound | inhibition |
| --- | --- |
| O=c1cc(-c2ccc(O)cc2)oc2cc(O)cc(O)c12 | 88.8% (active) |
| COC(=O)[C@H](NC(=O)c1cc(-c2ccccc2)nc2ccccc12)c1ccccc1 | 4.2% (active) |
| O=c1[nH]c2cc(C(F)(F)F)ccc2n1-c1cc(C(F)(F)F)ccc1O | 11.5% (active) |
| O=C(/C=C/c1ccc(O)cc1)c1ccc(O)cc1O | 58.4% (active) |
| C#CCN(C)CCCOc1ccc(Cl)cc1Cl | 6.1% (active) |
| O=c1[nH]c(=S)[nH]c(-c2ccccc2)c1Cc1c(O)ccc2ccccc12 | 55.9% (active) |
| CC(=O)/C(C)=N/O | -16.7% |
| NCCCCNCCCN | -8.3% |
| CN(C)c1nc(N)c(C(=O)N=C(N)N)nc1Cl | 10.2% (active) |
| NC1CCN(O)C1=O (stereo not drawn) | 30% (active) |
| COc1cc2nc(N3CCN(C(=O)c4ccco4)CC3)nc(N)c2cc1OC | 5.9% (active) |
| COc1ccc2c(c1)c(CC(=O)O)c(C)n2C(=O)c1ccccc1 | 9% (active) |
| Nc1ncnc2c1ncn2C1CCCO1 (stereo not drawn) | -13.6% |
| CNC[C@H](O)c1ccc(O)c(O)c1 | 53.5% (active) |
| Nc1ccn([C@H]2CC[C@@H](CO)O2)c(=O)n1 | 9.9% (active) |
| CC(N)=NCCCC[C@@H](N)C(=O)O | 5% (active) |
| CNC(=O)[C@H]1O[C@@H](n2cnc3c(NCc4ccc(N)cc4)ncnc32)C(O)[C@H]1O (stereo partly drawn) | 32.2% (active) |
| CC(C)(C)c1ccc(/C=C/C(=O)Nc2ccc3c(c2)OCCO3)cc1 | 17.7% (active) |
| O=C(CCCCCN1CCN(c2ccccc2-c2ccccc2)CC1)NC1CCCc2ccccc21 (stereo not drawn) | 22.8% (active) |
| CCNC(=O)N1CCN(CCCC(c2ccc(F)cc2)c2ccc(F)cc2)CC1 | 8.8% (active) |
